Values without a mark were called inactive. For some of these results: Results with a measured potency or affinity are listed apart. Activity calls are given as the source filed them. Unless noted, no rule for the calls is given here.
Tests used:
[1] = antimalarial activity against Dd2 strain (AID 2302;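 active = growth inhibition above 50% at the single 2 µM test dose, taken to imply half-maximal potency below 2 µM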;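 also: 0% = DMSO untreated growth and 100% = chloroquine plus artemisinin killed control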); settings: P. falciparum Dd2 in RBCs, LDH growth readout, 72 h; at 2 µM; active compounds read high
[2] = human hepatoma cell viability loss – ATP luminescence, cytotoxicity control for P. falciparum antimalarial project, primary screen (AID 2303;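 active = inhibition above 50%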;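 also: 0% = DMSO wells and 100% = digitonin-killed cells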); settings: HepG2 viability, 24-48 h, at 10 µM, active compounds read high
[3] = molecular target: L-lactate dehydrogenase (Plasmodium falciparum (isolate CDC / Honduras)) (UniProt Q27743); test: PfLDH activity inhibition – cell lysate, 3D7 strain, counter-screen for P. falciparum growth inhibition project (AID 2304);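 also: 0% = vehicle and 100% = reference inhibitor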; settings: P. falciparum 3D7 crude extract, LDH APAD/NBT absorbance; at 2 µM; active compounds read high
[4] = inhibition of 3D7 malaria parasite growth – strain 3D7 (AID 2306);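 also: 0% = DMSO wells and 100% = chloroquine plus artemisinin control wells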; settings: P. falciparum 3D7 erythrocytic growth, LDH absorbance, 72 h; at 2 µM; active compounds read high
[5] = molecular target: Calcium-dependent protein kinase 1 (Plasmodium falciparum (isolate 3D7)) (UniProt P62344); test: PfCDPK1 kinase inhibitors, biochemical, TCAMS library (AID 1159585; cut-off not given, nearly all actives have IC50 up to about 0.98 µM;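 also: inhibitors leave more ATP so luminescence rises with inhibition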); settings: recombinant PfCDPK1, Kinase-Glo ATP depletion luminescence
[6] = molecular target: Plasmodium falciparum protein kinase 6 (PK6, PF3D7_1337100) (UniProt Q8IDW1); test: PfPK6 kinase inhibitors, biochemical, TCAMS library (AID 1159586); settings: recombinant PfPK6, Kinase-Glo ATP depletion luminescence
[7] = molecular target: Protein kinase 7 (PK7), Plasmodium falciparum 3D7 (PF3D7_0213400) (UniProt Q7YTF7); test: inhibition of Plasmodium PK7 catalytic activity – biochemical, TCAMS antimalarial set, Kinase-Glo luminescence (AID 1159587); settings: recombinant PfPK7, Kinase-Glo ATP depletion luminescence
[8] = molecular target: Calcium-dependent protein kinase 4 (Plasmodium falciparum (isolate 3D7)) (UniProt Q8IBS5); test: PfCDPK4 kinase inhibitors, biochemical, TCAMS library (AID 1159588; cut-off not given, nearly all actives have IC50 up to about 0.91 µM); settings: recombinant PfCDPK4, Kinase-Glo ATP depletion luminescence
Chain of Calcium-dependent protein kinase 4 (Plasmodium falciparum (isolate 3D7)) (Q8IBS5 whole entry, looked up): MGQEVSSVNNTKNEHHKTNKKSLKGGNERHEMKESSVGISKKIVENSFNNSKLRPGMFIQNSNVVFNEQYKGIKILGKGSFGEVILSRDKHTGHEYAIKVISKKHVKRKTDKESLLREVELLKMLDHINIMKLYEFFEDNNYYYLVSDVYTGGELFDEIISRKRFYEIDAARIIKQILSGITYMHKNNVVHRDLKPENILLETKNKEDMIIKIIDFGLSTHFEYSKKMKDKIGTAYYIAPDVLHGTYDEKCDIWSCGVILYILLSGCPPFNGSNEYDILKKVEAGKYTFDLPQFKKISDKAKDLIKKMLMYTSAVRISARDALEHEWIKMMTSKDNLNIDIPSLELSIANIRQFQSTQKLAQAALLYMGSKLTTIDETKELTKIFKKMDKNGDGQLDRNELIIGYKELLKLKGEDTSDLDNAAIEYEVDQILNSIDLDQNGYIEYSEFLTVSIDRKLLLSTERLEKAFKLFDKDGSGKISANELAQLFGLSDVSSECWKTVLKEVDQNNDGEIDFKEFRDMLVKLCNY

Chain of Protein kinase 7 (PK7), Plasmodium falciparum 3D7 (PF3D7_0213400) (Q7YTF7 1-343): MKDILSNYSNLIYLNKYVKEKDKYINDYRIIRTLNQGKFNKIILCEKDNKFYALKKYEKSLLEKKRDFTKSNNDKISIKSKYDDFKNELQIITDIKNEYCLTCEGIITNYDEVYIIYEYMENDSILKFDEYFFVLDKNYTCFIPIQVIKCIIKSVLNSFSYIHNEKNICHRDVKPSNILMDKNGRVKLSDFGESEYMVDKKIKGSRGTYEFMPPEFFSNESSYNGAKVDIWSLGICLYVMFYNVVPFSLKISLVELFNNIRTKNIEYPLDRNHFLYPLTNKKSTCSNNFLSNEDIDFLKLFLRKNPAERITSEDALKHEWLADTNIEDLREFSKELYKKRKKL
Chain of Plasmodium falciparum protein kinase 6 (PK6, PF3D7_1337100) (Q8IDW1 1-305): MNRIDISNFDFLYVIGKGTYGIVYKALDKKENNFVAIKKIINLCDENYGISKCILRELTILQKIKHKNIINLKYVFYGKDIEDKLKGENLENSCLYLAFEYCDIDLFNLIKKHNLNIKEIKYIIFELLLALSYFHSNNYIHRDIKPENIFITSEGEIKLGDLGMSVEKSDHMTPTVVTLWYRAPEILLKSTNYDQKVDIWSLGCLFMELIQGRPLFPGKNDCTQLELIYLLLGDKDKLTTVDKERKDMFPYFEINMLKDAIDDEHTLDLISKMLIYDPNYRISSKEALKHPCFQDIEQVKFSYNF
Chain of L-lactate dehydrogenase (Plasmodium falciparum (isolate CDC / Honduras)) (Q27743 whole entry, looked up): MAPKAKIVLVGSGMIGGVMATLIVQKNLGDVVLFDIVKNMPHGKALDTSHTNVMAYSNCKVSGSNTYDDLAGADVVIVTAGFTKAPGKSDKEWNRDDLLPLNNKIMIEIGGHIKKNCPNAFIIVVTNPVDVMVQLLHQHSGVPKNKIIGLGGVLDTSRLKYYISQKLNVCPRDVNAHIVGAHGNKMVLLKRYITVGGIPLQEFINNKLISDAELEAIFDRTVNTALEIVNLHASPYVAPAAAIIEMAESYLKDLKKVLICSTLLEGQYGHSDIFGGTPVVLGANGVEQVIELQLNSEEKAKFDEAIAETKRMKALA
Chain of Calcium-dependent protein kinase 1 (Plasmodium falciparum (isolate 3D7)) (P62344 whole entry, looked up): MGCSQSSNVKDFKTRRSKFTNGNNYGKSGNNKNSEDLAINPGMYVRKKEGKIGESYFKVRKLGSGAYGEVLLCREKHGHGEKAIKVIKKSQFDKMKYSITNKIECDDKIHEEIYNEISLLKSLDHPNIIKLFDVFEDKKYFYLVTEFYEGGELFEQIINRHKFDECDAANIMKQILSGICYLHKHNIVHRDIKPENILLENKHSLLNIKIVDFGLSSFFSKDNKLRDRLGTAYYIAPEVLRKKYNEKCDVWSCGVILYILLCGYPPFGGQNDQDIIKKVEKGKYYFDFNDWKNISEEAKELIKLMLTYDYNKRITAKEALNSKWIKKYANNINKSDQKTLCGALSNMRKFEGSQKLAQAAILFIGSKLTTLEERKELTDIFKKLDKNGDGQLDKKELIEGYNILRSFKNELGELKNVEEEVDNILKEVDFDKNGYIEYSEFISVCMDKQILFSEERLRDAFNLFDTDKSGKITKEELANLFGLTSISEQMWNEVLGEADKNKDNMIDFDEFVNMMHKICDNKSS

Row | SMILES | growth inhibition [1] | inhibition [2] | inhibition [3] | growth inhibition [4] | outcome [5] | outcome [6] | outcome [7] | outcome [8]
1 | O=C(/C=C/C=C/c1ccc(Cl)c(Cl)c1)NCCCCCN1CCCC2CCCCC21 (stereo not drawn) | 48% | 41% | -5% | 91% (active) | inactive | inactive | inactive | inactive
2 | CCOC(=O)N1CCN(C(=O)Nc2ccc(Cl)cc2)CC1 | -2% | 4% | 0% | 92% (active) | inactive | inactive | inactive | inactive
3 | C=CCOc1ccc(C(=O)Nc2nonc2-c2ccc(OC)c(OC)c2)cc1 | 91% (active) | 2% | -5% | 100% (active) | inactive | inactive | inactive | inactive
4 | COc1ccc(OC)c(-c2ccc(=O)n(CC(=O)Nc3cccc4ccccc34)n2)c1 | 95% (active) | -9% | 3% | 101% (active) | inactive | inactive | inactive | inactive
5 | CCCn1c(Sc2ccc(C#N)c([N+](=O)[O-])c2)nnc1-c1ccc(Cl)cc1 | 95% (active) | 12% | -3% | 96% (active) | inactive | inactive | inactive | inactive
6 | CN(C)CCCNCc1cn(S(=O)(=O)c2ccccc2Cl)c2ccccc12 | 71% (active) | 20% | -6% | 92% (active) | inactive | inactive | inactive | inactive
7 | CCOC(=O)N1CCN(CCCCNc2c3ccc(Cl)cc3nc3ccc(OC)cc23)CC1 | 98% (active) | 25% | -5% | 104% (active) | inactive | inactive | inactive | inactive
8 | Cc1[nH]c(C)c(-c2ccc(-c3ccc4c(c3)OCO4)nc2)c(=O)c1Br | 96% (active) | -6% | -8% | 96% (active) | inactive | inactive | inactive | inactive
9 | C=CC[C@H](NC(=O)c1ccc(NS(=O)(=O)c2ccc3nc(N)[nH]c(=O)c3c2)cc1)C(=O)OCCCC | 2% | 61% (active) | 1% | 97% (active) | inactive | inactive | inactive | inactive
10 | N#Cc1c(N)nc(SCC(=O)Nc2cc(C(F)(F)F)ccc2Cl)c(C#N)c1-c1cccs1 | 96% (active) | 23% | -4% | 90% (active) | inactive | inactive | inactive | inactive
11 | CCC1(C)CC(CCNCc2ccccc2O)(c2ccccc2OC)CCO1 (stereo not drawn) | 93% (active) | 10% | -2% | 94% (active) | inactive | inactive | inactive | inactive
12 | O=c1cc(NCCCNCc2ccc(C(F)(F)F)s2)[nH]c2ccccc12 | 68% (active) | -11% | 2% | 99% (active) | inactive | inactive | inactive | inactive
13 | CCCCN(CCCC)C(=N)c1cccc2c1CCCC2 | 9% | 11% | -2% | 95% (active) | inactive | inactive | inactive | inactive
14 | CCOc1ccc2nc(-c3ccccc3)cc(NN=Cc3ccncc3)c2c1 | 101% (active) | 19% | 0% | 102% (active) | inactive | inactive | inactive | inactive
15 | CCn1c(Sc2ccc(C#N)c([N+](=O)[O-])c2)nnc1-c1cc(OC)cc(OC)c1 | 82% (active) | 7% | -2% | 93% (active) | inactive | inactive | inactive | inactive
16 | O=C(CNCC1CCCCC1)Nc1cc(C(F)(F)F)ccc1Cl | 67% (active) | 1% | 2% | 86% (active) | inactive | inactive | inactive | inactive
17 | COc1ccc(C(=O)Nc2cc(Br)c3c(c2)CNCC3)cc1C(F)(F)F | 4% | 13% | 8% | 90% (active) | inactive | inactive | inactive | inactive
18 | CN1CCCN(c2ccnc3cc4c(cc23)N(C(=O)c2ccccc2Cl)CC4)CC1 | 30% | 4% | 3% | 88% (active) | inactive | inactive | inactive | inactive
19 | OCC1CCN(Cc2cccc(-c3ccc(-c4nc5ccc(C(F)(F)F)cc5[nH]4)cc3)c2)CC1 | 95% (active) | 25% | -3% | 101% (active) | inactive | inactive | inactive | inactive
20 | O=C(c1ccc([N+](=O)[O-])o1)N1CCN(c2nc3c(F)cc(F)cc3s2)CC1 | 86% (active) | -7% | -4% | 93% (active) | inactive | inactive | inactive | inactive
21 | Cc1cc(-c2ccc(NC(=O)c3coc4ccc(N5C[C@@H](C)N(C)[C@@H](C)C5)cc34)cc2C)cc(C)n1 | 62% (active) | 13% | -4% | 94% (active) | inactive | inactive | inactive | inactive

Row | SMILES | growth inhibition [1] | inhibition [2] | inhibition [3] | growth inhibition [4] | outcome [5] | outcome [6] | outcome [7] | outcome [8]
22 | CCN1CCN(c2cc(C)c3cc(NC(=O)c4ccc([N+](=O)[O-])c(C)c4)ccc3n2)CC1 | 39% | 8% | -2% | 92% (active) | inactive | inactive | inactive | inactive
23 | Clc1ccc(-c2ccc(CNCCCN3CCCC3)cc2)cc1 | 21% | 47% | -5% | 91% (active) | inactive | inactive | inactive | inactive
24 | c1cc(CNC2Cc3ccc(-c4cccs4)cc3C2)cc(-n2ccnc2)c1 (stereo not drawn) | 63% (active) | 0% | -1% | 100% (active) | inactive | inactive | inactive | inactive
25 | O=C(Nc1cccc(CN2CCCN(Cc3cccc(O)c3)CC2)c1)c1ccc(Cl)c(Cl)c1 | 79% (active) | 25% | 2% | 102% (active) | inactive | inactive | inactive | inactive
26 | COc1cccc(C(=O)Nc2ccc(Oc3ccc(Cl)cc3)cc2)c1 | -2% | 33% | -5% | 92% (active) | inactive | inactive | inactive | inactive
27 | COc1ccc(C(=O)CCC(=O)N(CCSC(C)(C)C)Cc2ccc(-c3ccc(CNCCc4ccc(S(C)(=O)=O)cc4)cn3)cc2)cc1F | 42% | 9% | -3% | 98% (active) | inactive | inactive | inactive | inactive
28 | COc1c(C2CCN(CCCCNC(=O)c3ccc(-c4ccc(Cl)cc4)cn3)CC2)ccc2c1CCCC2 | 14% | 100% (active) | -3% | 93% (active) | inactive | inactive | inactive | inactive
29 | O=C(COc1ccccc1)NC1CCN(c2ccnc3cc(Cl)ccc23)C1 (stereo not drawn) | 35% | 22% | -5% | 101% (active) | inactive | inactive | inactive | inactive
30 | CN1CCN(Cc2cccc(-c3cc4nccc(Nc5ccc(Oc6ccccc6)cc5)c4cc3Cl)c2)CC1 | 96% (active) | 10% | -3% | 101% (active) | inactive | inactive | inactive | inactive
31 | O=[N+]([O-])c1ccc(/C=N/Nc2cc(-c3ccccc3)nc3ccccc23)o1 | 49% | 48% | -5% | 93% (active) | inactive | inactive | inactive | inactive
32 | CCOC(=O)c1ccc(N=C2SC(=Cc3cc(Br)ccc3O)C(=O)N2C)cc1 | 96% (active) | -3% | -2% | 99% (active) | inactive | inactive | inactive | inactive
33 | CCC(COCc1ccc(Cl)cc1)N(C)CCN(C)C(CC)COCc1ccc(Cl)cc1 (stereo not drawn) | 78% (active) | 89% (active) | -5% | 95% (active) | inactive | inactive | inactive | inactive
34 | NOCCCCOc1ccc(Cl)cc1 | -1% | 2% | -4% | 98% (active) | inactive | inactive | inactive | inactive
35 | Cc1cc2nc(-c3ccc(C(=O)NCCCc4ccccc4)cc3)[nH]c2cc1C | 5% | 7% | -2% | 91% (active) | inactive | inactive | inactive | inactive
36 | Cc1cc(C)c(C(=O)Nc2n[nH]c3nnc(-c4cccc(F)c4F)cc23)c(C)c1 | -4% | -2% | -4% | 90% (active) | inactive | inactive | inactive | inactive
37 | O=C(NC1CCN(Cc2ccccc2)CC1)c1ccc(-c2nc3cc4ccccc4cc3[nH]2)s1 | 25% | 13% | -1% | 99% (active) | inactive | inactive | inactive | inactive
38 | COc1ccccc1N1CCN(C(C(=O)NCc2cccc(F)c2)c2ccc(C)cc2)CC1 (stereo not drawn) | 80% (active) | 4% | 1% | 94% (active) | inactive | inactive | inactive | inactive
39 | CCOc1cc(C(=O)NCCc2ccc(Cl)c(Cl)c2)ccc1-c1nc2ccc(Cl)cc2[nH]1 | 47% | 9% | -4% | 100% (active) | inactive | inactive | inactive | inactive
40 | CC(C)c1ccc(CN2CCCCC(NC(=O)c3cc(-c4ccccc4F)cs3)C2)cc1 (stereo not drawn) | 84% (active) | 18% | -2% | 99% (active) | inactive | inactive | inactive | inactive
41 | CCCC(=O)Nc1ccc(OCCCN(Cc2ccccc2OC(F)(F)F)c2ccc(C#N)c(C(F)(F)F)c2)cc1 | 95% (active) | 0% | -2% | 94% (active) | inactive | inactive | inactive | inactive
